Compound activity (PubChem BioAssay)
Most compounds without a hit are left out; they make up all but 7.6% or so of the library.
Cy5 interf NS3h: counter-screen for HCV NS3 helicase inhibitors: fluorescence interference; Cy5-dT15 DNA with NS3h; actives lie on both sides; signal over control mean, under 1 quenches; fluorescence interference ratio at 100 µM; 16,000 tested, 6% active; AID 720488;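 active = compound fluorescence over control fluorescence at most 0.8, a quencher, or at least a set upper limit, an enhancer; inactive = ratio between 0.8 and the set upper limit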
NS3h inh CB: hepatitis C NS3 helicase inhibition, primary screen; NS3h Cy5-dT15 DNA binding, fluorescence polarization; inhibition, % at 100 µM; 16,000 tested, 1.6% active; AID 687043;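 active = inhibition above the average over every tested compound plus 3 SD, cut at about 40% in these data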
Each line names hits and unclear results; the compound was inactive in the other large screens.

CSc1ccccc1NC(=O)c1nn2c(c1Br)NC(c1cccs1)CC2C(F)(F)F (configuration not stated)	Cy5 interf NS3h 0.74
Cc1ccc(N2C(=O)CC(N3CCOCC3)C2=O)cc1 (configuration not stated)	none
O=P(CO)(c1ccccc1)c1ccccc1	none
CCOc1ccc(NC(=NS(=O)(=O)c2ccccc2)c2ccccc2)cc1	none
O=C1/C(=C/c2ccc(-c3ccc([N+](=O)[O-])cc3)o2)SC(=S)N1Cc1ccccc1	none
CCOc1ccccc1NC(=O)C(=O)NCCCOC	none
O=C1NN(c2ccc(Cl)cc2)C(=O)/C1=C\c1ccc(O)c(O)c1	none
Cc1ccc(/C=C2/C=C(c3ccc(Br)cc3)OC2=O)o1	Cy5 interf NS3h 0.68
COc1cc(C(=O)NCCC(C)C)c([N+](=O)[O-])cc1OC	none
O=C(CCN1C(=O)c2ccccc2C1=O)Nc1ccc(I)cc1	none
C/C(Nc1ccc2c(c1)OCO2)=C(/C#N)C(N)=O	none
CC12CC3CC(C)(C1)CC(CNC(=O)COc1ccccc1)(C3)C2	Cy5 interf NS3h 0.7
COc1ccc(Cl)cc1NC(=O)COc1ccc(Br)cc1C	none
O=C1C2C3C=CC(CC3)C2C(=O)N1/N=C\c1cc([N+](=O)[O-])cc(Br)c1O (configuration not stated)	Cy5 interf NS3h 0.68
O=C(c1ccc(F)cc1)c1ccc(NS(=O)(=O)c2ccc(Cl)cc2)cc1	Cy5 interf NS3h 1.2
COc1cc(/C=N/n2nnnc2N)ccc1OCc1ccc(F)cc1	Cy5 interf NS3h 0.77
CCN(CC)C(=O)CCN1C(=O)/C(=C2\SC(=S)N(CCC(=O)N(CC)CC)C2=O)SC1=S	none
O=C1C=CC(=O)N1c1ccccc1SC(F)(F)F	Cy5 interf NS3h 0.79, NS3h inh CB 45
CC(=O)N1C(=O)/C(=C2/SC(=Nc3ccc(Br)cc3)NC2=O)c2ccccc21	Cy5 interf NS3h 1.22
CCOC(=O)c1c(NC(=O)c2sc3cc(C)ccc3c2Cl)sc(C(N)=O)c1C	Cy5 interf NS3h 0.79
O=C(Nc1cccnc1)N1CCOCC1	none
O=C1N=c2ccccc2=C1c1sc(=S)n(-c2ccc(C(=O)O)cc2)c1O	Cy5 interf NS3h 1.2
O=[N+]([O-])c1ccc2c(c1)ONC(c1ccc(Cl)cc1)=N2	Cy5 interf NS3h 0.67
O=C1NC(=O)C(=Cc2ccc(OCc3cccc4ccccc34)cc2)C(=O)N1	none
CCOc1ccc(NC(=O)c2ccccc2NC(=O)c2ccccc2)cc1	none
CC(=O)Nc1ccc(NC(=O)c2ccc(C)cc2)cc1	none
CCC(C)c1ccc(OCCOc2ccc(C=C3C(=O)NC(=S)NC3=O)cc2OC)cc1 (configuration not stated)	none
CCc1ccccc1NC(=O)c1c(NC(=O)c2cccs2)sc2c1CCCCC2	none
O=C1C(Cl)=C(NCCc2ccccc2)C(=O)N1c1ccccc1	none
COc1ccc(C(=O)/C=C/Nc2ccccc2NS(=O)(=O)c2ccc([N+](=O)[O-])cc2)cc1OC	none
CN(C)c1ccc(NC(=O)c2ccc(Cl)c([N+](=O)[O-])c2)cc1	Cy5 interf NS3h 0.32, NS3h inh CB 44
COc1ccc(OC)c(NC(=O)COc2ccc(Br)cc2C)c1	none
Cc1cc([N+](=O)[O-])c(-c2ccc(C=C3C(=O)c4ccccc4C3=O)o2)cc1Cl	none
CCCNC(=O)c1cc2nc(-c3ccc(OC)cc3)cc(C(F)(F)F)n2n1	none
O=C(COc1ccc(Cl)cc1)Nc1nc(-c2ccc(Cl)cc2)cs1	none
O=C(NCCO)C(=O)Nc1ccc(F)cc1	none
COc1ccc(OC)c(C2NC(=S)NC(C)=C2C(=O)Nc2cccc(Cl)c2)c1 (configuration not stated)	none
CCOC(=O)C1=C(C)NC(C)=C(C(=O)OC)C1c1cc(Cl)cc(Cl)c1OC (configuration not stated)	Cy5 interf NS3h 0.79
O=[N+]([O-])c1cccc(-c2ccc(CO)o2)c1	none
O=C(Nc1ccc(OCc2ccccc2)cc1)c1ccc(Cl)c([N+](=O)[O-])c1	none
O=C(Nc1ccc(F)cc1F)c1cnn2c1NC(c1ccco1)CC2C(F)(F)F (configuration not stated)	none
COc1ccc(-c2noc(COc3ccccc3)n2)cc1	none
O=C(Nc1cccc(Cl)c1Cl)c1cc2nc(-c3ccc([N+](=O)[O-])cc3)cc(C(F)(F)F)n2n1	Cy5 interf NS3h 0.79
COc1ccc(/C=C2\C=C(c3ccc(Br)cc3)OC2=O)c(C)c1	none
COC(=O)c1c(C)oc2ccc(OCc3c(F)cccc3Cl)cc12	none
O=C(Nc1cccc(Cl)c1)Nc1nnc(Cc2ccc(Cl)cc2Cl)s1	none
COC(=O)c1ccccc1NC(=O)c1ccc(Cl)c([N+](=O)[O-])c1	none
CCOC(=O)C1CCCN(C2CC(=O)N(c3ccc(C)cc3)C2=O)C1 (configuration not stated)	Cy5 interf NS3h 1.2
COc1ccc(OC)c(NC(=O)c2ccc(Cl)c(Cl)c2)c1	none
O=C(NCCN1CCN(Cc2ccccc2)CC1)C(=O)Nc1ccc(Cl)cc1	none
Cc1ccc(-c2cc(C(F)(F)F)n3ncc(C(=O)N(C)Cc4ccccc4)c3n2)cc1	Cy5 interf NS3h 0.61
COc1ccc(/C=C2N=C(/C=C/c3ccccc3)OC/2=O)cc1	Cy5 interf NS3h 0.72
CCN1C(=O)/C(=C\c2cccc(C)c2)SC1=S	none
COc1ccc(CN2CCN(CC3CC4C=CC3C4)CC2)cc1Br (configuration not stated)	Cy5 interf NS3h 0.75
Cc1ccc([N+](=O)[O-])cc1-c1ccc(/C=C2\C(=O)NC(=O)N(c3ccc(Cl)cc3)C2=O)o1	Cy5 interf NS3h 1.3
CCC(=O)Nc1ccc(NC(=O)c2cccc(Cl)c2Cl)cc1	none
CC(=O)c1ccc(NC(=S)NC(=O)/C=C/c2ccccc2)cc1	none
COc1ccc(/C=C2\C(=O)N(c3nc(-c4ccc(C)cc4)cs3)N=C2C)cc1	Cy5 interf NS3h 0.7
CCCNC(=O)c1cc(OC)c(OC)cc1[N+](=O)[O-]	Cy5 interf NS3h 0.79
CC(NC(=O)COc1ccccc1O)C1CC2CCC1C2 (configuration not stated)	none
COc1ccc(Cl)cc1C(=O)N(Cc1ccccc1)C(C)C	none
COc1cc(C(=S)N2CCOCC2)cc(OC)c1OC(=O)c1cccc([N+](=O)[O-])c1	none
CCOC(=O)C(C(=O)OCC)=C(CCN1C(=O)c2ccccc2C1=O)OC(=O)CCN1C(=O)c2ccccc2C1=O	none
CN1C(=O)NC(=O)/C(=C\c2ccc(Cl)cc2)C1=O	none
COc1cc(NC(=O)COc2ccc(C)cc2)ccc1NC(=O)c1ccco1	none
COC(=O)c1cc(NC(=O)c2cccc(OCc3ccccc3)c2)cc(C(=O)OC)c1	Cy5 interf NS3h 1.2
CCCN1C(=O)c2ccccc2NC1c1cccc(F)c1 (configuration not stated)	none
COc1cccc(C(=O)Nc2cccc(-c3cn4ccccc4n3)c2)c1	none
CC1=C(C(=O)OC(C)C)C(c2coc3ccccc3c2=O)C2=C(CC(C)(C)CC2=O)N1 (configuration not stated)	none
CC(C)c1ccc(NC(=O)CN(c2ccc(Br)cc2)S(C)(=O)=O)cc1	none
CCOC(=O)c1c(C)[nH]c(C=C2C(=O)C=Cc3ccccc32)c1O	Cy5 interf NS3h 0.43
COc1ccc(/C(N)=N\OC(=O)c2cccc([N+](=O)[O-])c2C)cc1OC	none
O=C(Nc1ccc(-c2nc3ccccc3o2)c(O)c1)c1ccc(-c2ccc(Cl)cc2Cl)o1	none
Cc1ccc2[nH]c(C)c(CN3CCN(C)CC3)c(=O)c2c1	none
O=C(CSC1CC(=O)N(c2cccc(Br)c2)C1=O)Nc1ccc(Cl)cc1 (configuration not stated)	Cy5 interf NS3h 0.79, NS3h inh CB 43
Cc1ccc(NC(=O)C2CC(=O)N(c3ccc(Br)cc3)C2)cc1Cl (configuration not stated)	none
O=C(Nc1ccccc1)Nc1nnc(SCc2ccccc2F)s1	Cy5 interf NS3h 1.2
